Bcl-xL primary – Bcl-xL (human) inhibition; GST-Bcl-xL / FITC-Bim BH3 peptide fluorescence polarization; AID 2129; inhibition, % at 10.9 µM; Q07817; 320,000 compounds, 0.7% hits;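 active = inhibition above the mean of all tested compounds plus 3 SD, cutoff set per campaign, cut at about 30% in these data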;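 note: 0% = DMSO wells and 100% = unlabeled Bim-BH3 peptide competitor; inhibitors lower millipolarization by displacing the labeled peptide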
GLD-1 TGE inh – GLD-1-TGE RNA interaction inhibition (C. elegans) | Q17339 | purified GLD-1 + fluorescein TGE RNA, fluorescence polarization | inhibition, % at 5.96 µM | 320,000 compounds, 0.44% hits | AID 2280;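 active = percent inhibition above a per-plate cutoff, the plate mean of test compounds plus 3 SD, cut at about 30% in these data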;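 note: 0% = DMSO wells with GLD-1 and probe and 100% = wells lacking GLD-1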
Target sequence (Q17339 whole entry, looked up): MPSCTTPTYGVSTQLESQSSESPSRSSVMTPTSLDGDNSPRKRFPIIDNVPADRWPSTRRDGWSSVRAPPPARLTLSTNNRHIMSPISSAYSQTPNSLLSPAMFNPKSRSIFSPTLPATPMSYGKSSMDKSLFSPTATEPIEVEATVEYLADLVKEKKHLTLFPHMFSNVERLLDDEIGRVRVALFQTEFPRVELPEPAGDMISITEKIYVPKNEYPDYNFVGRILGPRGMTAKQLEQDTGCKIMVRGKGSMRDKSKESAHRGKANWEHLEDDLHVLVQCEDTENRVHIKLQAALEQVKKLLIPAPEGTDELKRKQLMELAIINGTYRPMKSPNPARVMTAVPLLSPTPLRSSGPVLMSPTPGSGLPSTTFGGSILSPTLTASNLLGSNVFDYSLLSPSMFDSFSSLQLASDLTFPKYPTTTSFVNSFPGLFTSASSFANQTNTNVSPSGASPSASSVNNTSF
EBV gp42 inh – EBV gp42 inhibition; Fluorescence polarization binding assay, mP read-out; AID 1085; Q1HVG2; inhibition, % (tested at 21.74 µM); 220,000 compounds, 0.42% hits; in the data active = inhibition above about 50%
E coli Lon inh – E. coli protease La inhibition; purified E. coli Lon protease, fluorescence polarization; P0A9M0; 360,000 compounds, 0.42% hits; inhibition, % at 7.94 µM; in the data active = inhibition above about 13%, passing the limit was not always enough;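 note: 0% = enzyme with probe and DMSO and 100% = no enzyme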
MEX-5 binding – C. elegans MEX-5 TCR-2 RNA binding activity; Q9XUB2; MEX-5/FITC-TCR2 RNA binding, fluorescence polarization; active compounds read low; activity score (negative = inhibition of binding), % at 10 µM; 300,000 compounds, 0.38% hits;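 active = inhibition past about -25% in most replicates, and total fluorescence under double the plate's negative control median, limit read from the data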;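 note: 0% = DMSO and -100% = 5 µM competing unlabeled TCR2 RNA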
Numbers without * were called inactive; x = no result shown; + = active, no number. Most compounds without a hit are left out; they make up all but 1.3% or so of the library.

SMILES	Bcl-xL primary	GLD-1 TGE inh	EBV gp42 inh	E coli Lon inh	MEX-5 binding
CCC(C)n1c(=N)c(C#N)cc2c(=O)n3cc(C)ccc3nc21 (stereo unspecified)	10	9	-10	1	-34*
Cc1ccc(C2=N/C(=C/N3CCOCC3)C(=O)O2)cc1	0	-6	-12	-4	1
COc1cc([N+](=O)[O-])ccc1NC(=S)Nn1cnnc1	36*	1	x	-7	-2
CCOc1ccc(S(=O)(=O)Nc2cc(Sc3ncn[nH]3)c3oc(=O)sc3c2)cc1	-3	-1	-1	x	-34*
CN(C)CCCNc1cc(O)c2ncccc2c1	x	33*	x	17	x
COc1ccc(C2=CC(c3sccc3C)n3nnnc3N2)cc1 (stereo unspecified)	13	3	-25	0	-15
COc1cc([N+](=O)[O-])ccc1-c1ccc(/C=N/NC(=O)c2ccccc2O)o1	x	x	67*	x	2
CCOc1ccc(Oc2ccc(NC(=O)CSc3nncn3C)cc2)cc1	x	x	x	2	x
c1ccc(CSc2nnc(-c3cccs3)o2)cc1	6	4	13	-4	-1
COc1cc(C2C=C(c3cccs3)Nc3ncnn32)cc(OC)c1OC (stereo unspecified)	x	x	105*	+	x
COc1ccc(-c2nc(N)ncc2-c2ccccc2OC)c(O)c1	4	-2	x	-3	-2
C(=N\N1CCOCC1)/c1nc(-c2ccccc2)n2ccccc12	1	6	62*	-3	1
CC1(C)CC(NS(=O)(=O)c2ccc(F)cc2)CC(C)(C)N1	1	0	x	-4	3
CC1(OC(=O)c2cnc3ccccc3n2)C(=O)C=C2C=C(c3ccc(C#N)cc3)OC=C2C1=O (stereo unspecified)	25	47*	x	x	-8
Cc1ccc(S(=O)(=O)N2CCOCC2)cc1C(=O)O	5	4	-7	14	-1
O=C(COC(=O)c1ccccc1NCCO)NNC(=O)c1cccs1	3	4	x	4	-1
Cc1cccc(N(C)S(=O)(=O)c2nnc(NC(=O)c3ccco3)s2)c1	1	1	x	-8	-33*
CN1C(=O)N(C)C2(c3ccccc3)Nn3c(s/c(=C/c4ccccc4F)c3=O)=NC12c1ccccc1 (stereo unspecified)	-4	4	-20	x	-2
CCOC(=O)C(C#N)=C1CCN(Cc2ccccc2)CC1	58*	29	x	8	-1
CCOC(=O)c1ccc(N2CC(O)=C(c3nc4ccccc4c(=O)[nH]3)C2=N)cc1	-7	-52	-48	-54	-2
COc1ccc(-c2cn[nH]c2-c2ccc(OCC(=O)NN)cc2O)cc1	x	x	x	3	-11
CC1CCN(CCCNC(=O)C2CCCN(c3ncnc4c3nc3n4CCCCC3)C2)CC1 (stereo unspecified)	1	4	x	-10	-1
Cc1ccsc1C(=O)N1CCC1(C)C(=O)NS(=O)(=O)c1ccccc1 (stereo unspecified)	x	x	x	4	x
CC(C)(C)Nc1ncnc2c1cnn2-c1ccccc1	13	8	x	-2	2
O=C(C1=NN(c2ccccc2)C2C(=O)N(c3ccccc3)C(=O)C12)c1ccccc1 (stereo unspecified)	11	-10	59*	-31	-37*
SMILES	Bcl-xL primary	GLD-1 TGE inh	EBV gp42 inh	E coli Lon inh	MEX-5 binding
COc1ccc(C(=O)Nc2ccc(NC(=O)Cc3ccccc3)cn2)cc1	2	5	x	5	1
O=C1c2cccc3c(N4CCCCC4)ccc(c23)C(=O)N1c1cccc(O)c1	34*	8	25	-134	14
O=C(O)c1cc(-c2ccco2)nn1-c1cccc(Cl)c1	31*	-11	17	-26	-8
c1ccc(-c2nc(-c3ccco3)n3ccccc23)cc1	65*	21	44	-17	-12
COC(=O)CCCC1=CC2=CC(=O)C(C)(OC(=O)c3ccco3)C(=O)C2=CO1 (stereo unspecified)	67*	73*	x	x	-42*
CCOc1ncccc1C(=O)Nc1cccc(-n2cnnn2)c1C	x	-1	x	-8	x
